# Experimental data from PubChem BioAssay (NCATS).
# Records with an inconclusive call do not appear. A number with no mark means an inactive call. Activity calls are given as the source filed them. Calls follow the shape of the dose curve; as a rule, active = well fitted cell-killing curve with a large enough effect; inconclusive = small, poorly fitted or top-dose-only effect, or effect the other way; inactive = no such curve, though single readings can be large or run the other way.
# Test: Quantitative High-Throughput drug screen in 47 multiple myeloma cell lines against the NCATS MIPE library collection: Karpas25_ECACC cell viability assay (AID 1918968; also: nearly all actives have a fitted effect of over 35% in size)
# Conditions: Karpas25 myeloma viability, CellTiter-Glo ATP, 48 h; series mostly up to 45.8 µM
# Description: PI: Beverly A. Mock Ph.D.
# Laboratory of Cancer Biology and Genetics,
# Center for Cancer Research, National Cancer Institute,
# National Institute of Health, Bethesda, Maryland
# Drug resistance and disease progression are common in multiple myeloma (MM) patients, underscoring the need for new therapeutic combinations. […] We hypothesized that effective combinations would reduce MYC expression and enhance p16 activity. […] These preclinical data identify potentially useful drug combinations for evaluation in drug-resistant MM and reveal potential mechanisms of combined drug sensitivity.
# Described herein is the primary MIPE qHTS used to cherrypick compounds. Validated compounds were then further tested for potential synergistic activiy.
# [1] Peat TJ, Gaikwad SM, Dubois W, Gyabaah-Kessie N, Zhang S, Gorjifard S, Phyo Z, Andres M, Hughitt VK, Simpson RM, Miller MA, Girvin AT, Taylor A, Williams D, D'Antonio N, Zhang Y, Rajagopalan A, Flietner E, Wilson K, Zhang X, Shinn P, Klumpp-Thomas C, McKnight C, Itkin Z, Chen L, Kazandijian D, Zhang J, Michalowski AM, Simmons JK, Keats J, Thomas CJ, Mock BA. Drug combinations identified by high-throughput screening promote cell cycle transition and upregulate Smad pathways in myeloma. Cancer Lett. 2023 Aug 1;568:216284. doi: 10.1016/j.canlet.2023.216284. Epub 2023 Jun 24. PMID: 37356470; PMCID: PMC10408729.
# SEQUENCE No. (e.g., 1, 2, 3, etc.); […] (e.g., Cells, Incubation, Reagent, etc.); VALUE and DESCRIPTION.
# 1; Cells; 5 uL; white, solid bottom 1536-well Greiner assay plate.
# 2; Compounds; 23 nL; Kalypsis pin tool (Wako USA) equipped with a 1536-well pin head to transfer to the assay plates.
# 3; Incubation; 48 hours; 37C incubation.
# 4; Reagent;5uL; CellTiter Glo (Promega).
# 5; Detector; 425V; Luminescence; Viewlux PerkinElmer.
# NOTES (numbers refer to Sequence numbers above)
# 1. The cell-based screening methods employed in this study were like those previously published. Briefly, the corresponding myeloma cell lines were screened in 1,536-well plates with 500 cells, 5-uL per well for inhibition of cell viability (assessed by measuring ATP levels with CellTiterGlo).
# 2. NCATS MIPE 4.0 library of approved and investigational drugs were added using the Kalypsis pin tool. Wells treated with DMSO only for 100% viability and media only wells for 0% viability were used as controls.
# 3. The assay plates were covered and incubated for 48 hours in a 37C, 5% CO2 incubator with controlled humidity.
# 4. After 48 hours, CellTilter-GloTM luminescent substrate mix (Promega) reagent was added to the assay plate and plates we incubated for 5 min at room temperature.
# 5. Signal was measured as median relative luminescence units on a ViewLux (PerkinElmer) multiplate reader.
# [1] Heske CM, Davis MI, Baumgart JT, Wilson K, Gormally MV, Chen L, Zhang X, Ceribelli M, Duveau DY, Guha R, Ferrer M, Arnaldez FI, Ji J, Tran HL, Zhang Y, Mendoza A, Helman LJ, Thomas CJ. Matrix Screen Identifies Synergistic Combination of PARP Inhibitors and Nicotinamide Phosphoribosyltransferase (NAMPT) Inhibitors in Ewing Sarcoma. Clin Cancer Res. 2017 Dec 1;23(23):7301-7311. doi: 10.1158/1078-0432.CCR-17-1121. Epub 2017 Sep 12. PMID: 28899971; PMCID: PMC6636827.
# Potency is read from the fitted curve at half-maximal effect.
SMILES,Potency,viability (% of control)
Cc1coc2c1C(=O)C(=O)c1c-2ccc2c1CCCC2(C)C,8330 nM (active),
CC=C1NC(=O)[C@H]2CSSCCC=C[C@H](CC(=O)N[C@H](C(C)C)C(=O)N2)OC(=O)[C@H](C(C)C)NC1=O,14.8 nM (active),
CN1CCC(CNc2ccc3ncc(-c4cccc(OC(F)(F)F)c4)n3n2)CC1,7430 nM (active),
COc1cc2c(cc1-c1c(C)noc1C)ncc1[nH]c(=O)n([C@H](C)c3ccccn3)c12,4690 nM (active),
Cn1c2ccccc2c2c3c(c4c5ccccc5n(CCC#N)c4c21)CNC3=O,1870 nM (active),
CC(C)C[C@H](NC(=O)CNC(=O)c1cc(Cl)ccc1Cl)B(O)O,41.8 nM (active),
Cc1cc(Nc2cc(N3CCN(C)CC3)nc(C=Cc3ccccc3)n2)n[nH]1,8550 nM (active),
COc1cc(Nc2ncc(F)c(Nc3ccc4c(n3)N(COP(=O)(O)O)C(=O)C(C)(C)O4)n2)cc(OC)c1OC,3320 nM (active),
COc1ccc(OC)c(-c2nnc3ccc(-c4ccc(OC)c(O[C@@H]5CCOC5)c4)nn23)c1,6620 nM (active),
COC(=O)c1ccc2c(C(=Nc3ccc(N(C)C(=O)CN4CCN(C)CC4)cc3)c3ccccc3)c(O)[nH]c2c1,11800 nM (active),
Cc1ccc(NC(=O)C2(c3ccc4c(c3)OC(F)(F)O4)CC2)nc1-c1cccc(C(=O)O)c1,33.2 nM (active),
N#CCNC(=O)c1ccc(-c2ccnc(Nc3ccc(N4CCOCC4)cc3)n2)cc1,9350 nM (active),
COc1ccc(CC2c3cc(OC)c(OC)cc3CC[N+]2(C)CCC(=O)OCCCCCOC(=O)CC[N+]2(C)CCc3cc(OC)c(OC)cc3C2Cc2ccc(OC)c(OC)c2)cc1OC (stereo not given),,100% [at 5.15 µM]
Clc1cccc(-c2nnnn2Cc2cccnc2)c1Cl,16600 nM (active),
Cc1c(C)n(Cc2ccc(-c3ccccc3C(=O)O)cc2)c2ccc(C(=O)N[C@@H](C)c3ccc([N+](=O)[O-])cc3)cc12,5260 nM (active),
CN1CCN(Cc2ccc(NC(=O)Nc3ccc(Oc4cc(NC(=O)C5CC5)ncn4)cc3)cc2C(F)(F)F)CC1,118 nM (active),
O=C1CCC[C@@H]2[C@H]3CCC[N+]4([O-])CCC[C@@H](CN12)[C@@H]34 (stereo not given in full),inactive,
Cc1ccc(-c2ncn(-c3ccc(Nc4nccc(-c5cccc(N6CCOCC6)c5)n4)cc3)n2)cn1,83.3 nM (active),
O=C(NCCS(=O)(=O)c1ccc(C(F)(F)F)cn1)c1ccc(Cl)cc1,inactive,
C=CC(=O)Nc1cccc(Oc2nc(Nc3ccc(N4CCN(C)CC4)cc3)ncc2Cl)c1,3720 nM (active),

SMILES,Potency,viability (% of control)
C[C@@H](Oc1cc(-n2cnc3ccc(CN4CCN(C)CC4)cc32)sc1C(N)=O)c1ccccc1C(F)(F)F,20900 nM (active),
CC(C)(C)OC(=O)Nc1ccc(-c2cc(C(=O)NCCCCCCC(=O)NO)no2)cc1,935 nM (active),
O=C(Nc1cc(C(F)(F)F)cc(C(F)(F)F)c1)c1cc(Cl)ccc1O,372 nM (active),
Cc1cc(Nc2ncnc3ccc(-c4ccc(CNCCS(C)(=O)=O)o4)cc23)ccc1Oc1ccn2ncnc2c1,332 nM (active),
c1ccc2c(CCNc3ccc(Nc4ccncc4)cc3)c[nH]c2c1,20900 nM (active),
CC1(O)CC(c2nc(-c3ccc4ccc(-c5ccccc5)nc4c3)c3c(N)nccn23)C1 (stereo not given),372 nM (active),
C[C@H]1C[C@@H]2[C@@H]([C@@H](O)C[C@@]3(C)[C@H]2CC[C@]3(O)C(=O)CO)[C@@]2(C)C=CC(=O)C=C12,105 nM (active),
Nc1cc(C(F)(F)F)c(-c2cc(N3CCOCC3)nc(N3CCOCC3)n2)cn1,743 nM (active),
CC(NCc1ccc2c(c1)nc(NC(=O)c1ccc(-c3cn[nH]c3)s1)n2CC(C)(C)O)C(C)(C)C (stereo not given),264 nM (active),
COc1cc2c(Oc3ccc(NC(=O)C4(C(=O)Nc5ccc(F)cc5)CC4)cc3F)ccnc2cc1OCCCN1CCOCC1,935 nM (active),
CN[C@H]1CCc2cc(OC)c(OC)c(OC)c2-c2ccc(OC)c(=O)cc21,10.5 nM (active),
C=CCn1c(=O)c2cnc(Nc3ccc(N4CCN(C)CC4)cc3)nc2n1-c1cccc(C(C)(C)O)n1,332 nM (active),
Cc1cc(Nc2cc(NC(=O)c3c(Cl)cccc3Cl)ccn2)nc(N)n1,13200 nM (active),
CN1CCN(c2cc(C(=O)Nc3ccc4c(c3)-c3c(c(C(N)=O)nn3-c3ccc(F)cc3)CC4)c(Cl)cn2)CC1,2350 nM (active),
CC(C)(C)c1cnc(CSc2cnc(NC(=O)C3CCNCC3)s2)o1,209 nM (active),
Cc1ccc(C(=O)Nc2ccc(CN3CCN(C)CC3)c(C(F)(F)F)c2)cc1C#Cc1cnc2cccnn12,935 nM (active),
Cc1cnc(Nc2ccc(F)cc2Cl)nc1-c1c[nH]c(C(=O)N[C@H](CO)c2cccc(Cl)c2)c1,14800 nM (active),
CCCCc1nc2cc(C=CC(=O)NO)ccc2n1CCN(CC)CC,372 nM (active),
CC(C)c1ccc(Cn2ccc3c4c(N)nc(NC5CC5)nc4ccc32)cc1,5900 nM (active),
CCn1cc(-c2ccnc3[nH]c(-c4cccc(CN(C)C)c4)cc23)c(-c2ccc(NC(=O)N(C)C)cc2)n1,4180 nM (active),
